Results on 19 molecules are retold here after PubChem BioAssay.

Assay [1] in a line: OD615 S. cerevisiae growth inhibition, permissive medium, pilot counter-assay, permissive growth control for S. cerevisiae lifespan shortening project (AID 705). The conditions noted are these: OD615, 24 h, at 10 µM, stronger effect = higher value.
Assay [2] in a line: Restrictive medium S. cerevisiae growth inhibition, OD615, pilot screen of yeast lifespan reduction project, restrictive growth control (AID 706;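 active means growth inhibition above a set limit, 3 SD over mean compound inhibition, in both replicates, cut at about 43% in these data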;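 further: modified DeaD lifespan yeast strain shifted to restrictive glucose medium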). The conditions noted are these: OD615, 48 h, at 10 µM, stronger effect = higher value.
Assay [3] is described as follows: viability gain of MRP-1-high H69AR cells under doxorubicin, pilot screen, MRP-1 activator project, CellTiter-Glo, duplicate (AID 807;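 active means viability increase at or above a cutoff of the median across tested compounds plus 3 SD, cut at about 8.5% in these data, passing the limit was not always enough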;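 further: compound pretreatment 18-22 h then 72 h combined with doxorubicin; 0% = doxorubicin alone and 100% = vehicle without doxorubicin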). The conditions noted are these: H69AR viability with doxorubicin, CellTiter-Glo luminescence; at 10 µM; stronger effect = higher value. Background: ATP-based viability assays read luminescence as a measure of living cells.
A short description of assay [4]: growth suppression of beta-catenin knockout HCT116, pilot screen, human colon tumor cells (AID 823;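 active means cell viability at or below a set limit in both duplicate runs, the limit being the all-compound median minus 4 SD, cut at about 23% in these data, passing the limit was not always enough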;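 further: 0% = wells killed by 20 µM Hyamine and 100% = untreated DMSO cell wells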). The conditions noted are these: CellTiter-Glo, 60 h, at 10 µM, stronger effect = lower value.
The nature of assay [5]: growth suppression of PTEN-deleted HCT116, pilot screen, cell-based, HCT116 clonal line, CellTiter-Glo (AID 824;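 active means viability at or below 27.92% in each of two runs, the all-compound median minus 4 SD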;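 further: 0% = 20 µM Hyamine control and 100% = vehicle cell control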). The conditions noted are these: 60 h, at 10 µM, stronger effect = lower value.
Assay [6] is described as follows: RAM signaling pathway blockade in yeast – S. cerevisiae, Pdr1DBD-CYC8 efflux-inhibited sensitized strain, primary screen (AID 1298;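 active means RAM network inhibition above 8.4% in each of two replicates, 3 SD over the compound average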;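 further: 0% = DMSO untreated cells without growth and 100% = 10 µM 1-NA-PP1 full growth; higher means more yeast growth rescued from 5-FOA killing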). The conditions noted are these: S. cerevisiae cbk1-as DSE1-URA3 strain, 5-FOA growth OD615, 2 d; at 50 µM; stronger effect = higher value.
The nature of assay [7]: HUVEC growth inhibition – cell-based, human, primary screen (AID 575;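 active means viability at or below 30% in both replicate assays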;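 further: 100% = median of untreated cell wells with 0.1% DMSO on each plate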). The conditions noted are these: HUVEC proliferation, CellTiter-Glo luminescence, 72 h; at 10 µM; stronger effect = lower value.
Assay [8] is described as follows: growth inhibitors of H69AR lung tumor, primary screen, human, duplicate replicates (AID 580;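 active means viability at or under a set limit in both replicates, limit being median viability minus 3 SD, cut at about 48% in these data, passing the limit was not always enough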;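 further: 100% = mean luminescence of untreated wells and 0% = no signal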). The conditions noted are these: H69AR lung tumor cells viability, ATP luminescence, 72 h; at 10 µM; stronger effect = lower value.
The nature of assay [9]: reversal of MRP1-mediated doxorubicin resistance, pilot screen, H69AR cells, doxorubicin co-treatment (AID 601;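 active means viability loss from added drug above about 55%, and viability with drug at most 40%, in both replicates, limit read from the data, passing the limit was not always enough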). The conditions noted are these: CellTiter-Glo, 72 h, at 10 µM; for differential viability (reversal): stronger effect = higher value.
A short description of assay [10]: 384-well plate pilot, post-Golgi transport modulator project, inhibition of yeast transport mutant growth (AID 636; in the data active means inhibition above about 31%). The conditions noted are these: absorbance 615 nm, about 18 h, stronger effect = higher value.
The nature of assay [11]: growth suppression of yeast trafficking mutant, preliminary HTS, modulators of trafficking downstream of Golgi apparatus project, 1536-format plate, OD 615 nm (AID 637; in the data active means inhibition above about 30%). The conditions noted are these: yeast transport mutant growth, absorbance 615 nm, 18 h; stronger effect = higher value.
The nature of assay [12]: inhibitors of the yeast RAM network, pilot screen, dse1pr::URA3 reporter, 5-FOA selection (AID 869;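 active means inhibition over a set limit, the all-compound mean plus 3 SD, in both replicate runs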;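 further: 0% = DMSO wells with no growth and 100% = 10 µM 1-NA-PP1 with full growth; RAM network block rescues cells from 5-FOA so hits raise OD615 growth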). The conditions noted are these: S. cerevisiae dse1pr::URA3 5-FOA growth, OD615, 2 d; at 10 µM; stronger effect = higher value; strain carries analog-sensitive mutant Cbk1 kinase.
The mark [13] stands for this setting: H69AR cells + 2 uM doxorubicin, measured here: viability with 2 uM doxorubicin, stronger effect = lower value.
Setting [14] is: H69AR cells, compound alone cytotoxicity.

Results filed as inconclusive are left out. Active and inactive are the calls of the source.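 How the source made its calls, unless noted: active means growth inhibition above 25% in both replicates, a cutoff set 3 SD above the mean; inconclusive means above 25% in only one replicate; inactive means the rest.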

For the molecule `COc1ccc(N2CCN(C(=O)c3cc4c(-c5ccc(Cl)cc5)nn(C)c4s3)CC2)cc1`, the growth inhibition in assay [1] was 2.67% (inactive); in [2], -4.22% (inactive). Further, in assay [3], the viability increase is -3.45% (inactive). The values for the viability in assay [4] and in assay [5] were 78.6% (inactive) and 71.4% (inactive), respectively. Besides, the RAM network inhibition in [6] is 3.98% (inactive).
In the case of `Cc1ccc(-c2nc(CSCC(=O)N3CCN(C(=O)c4ccco4)CC3)c(C)o2)cc1`, the growth inhibition in assay [1] is -4.69% (inactive); in [2], 14.9% (inactive). Further, the viability increase in assay [3] is -1.03% (inactive). The results for the viability in assay [4] and in assay [5] were 76.4% (inactive) and 76.5% (inactive), respectively. Besides, the RAM network inhibition in assay [6] is 6.53% (inactive).
As for `CN1C(=O)c2cccc(NC(=O)CCc3ccccc3)c2C1=O`, the growth inhibition in assay [1] was -6.67% (inactive); in [2], 1.67% (inactive). Besides, the viability increase in [3] was 0.13% (inactive). The figures for the viability in assay [4] and in [5] were 99% (inactive) and 93% (inactive), respectively. In addition, the RAM network inhibition in [6] was 1.84% (inactive).
As for `COC(=O)c1nc2n(n1)C(c1ccc(OC)c(OC)c1)C(C(=O)OC1CCCCC1)=C(C)N2` (centres undefined), the viability (commonly a read-out of living cells in per cent, often relative to untreated cells) was 88.9% (inactive) in [7]; 83.3% (inactive) in assay [8]; 98% in [9] (setting [13]); 83.3% in [9] (setting [14]); 97.5% (inactive) in assay [4]. For the same molecule, the differential viability (reversal) in assay [9] (H69AR cells + 2 uM doxorubicin) was -14.8% (inactive). The inhibition (in general, the relative decrease from the control value, in per cent) in [10] is -6.49% (inactive); in [11] it was -4% (inactive); in [12], 2.87% (inactive). Moreover, the values for the growth inhibition in assay [1] and in assay [2] were -0.32% (inactive) and -3.14% (inactive), respectively. Also, in [3], the viability increase was -5.23% (inactive). In assay [6], the RAM network inhibition is 6.75% (inactive).
For `Cn1c(Cn2c(=O)sc3ccccc32)nnc1SCC(=O)Nc1ccccc1`, the growth inhibition in [1] was -7.53% (inactive); in [2], -2.15% (inactive). In [3], the viability increase is -1.41% (inactive). The results for the viability in [4] and in assay [5] were 99.5% (inactive) and 98.1% (inactive), respectively. Besides, the RAM network inhibition in assay [6] was 13% (inactive).
With `CCSC(C)CC1C/C(=N/O)c2c(CC)noc2C1` (centres undefined), the values for the growth inhibition in assay [1] and in assay [2] were -0.005% (inactive) and -4.39% (inactive), respectively. The viability increase in [3] was 5.22% (inactive). Moreover, the values for the viability in assay [4] and in assay [5] were 93.6% (inactive) and 94.2% (inactive), respectively. Also, the RAM network inhibition in assay [6] was 0.17% (inactive).
On to `Cc1ccc(C2CC(=O)NC(SCCC(C)C)=C2C#N)cc1` (centres undefined), for which the growth inhibition in assay [1] is -9.08% (inactive); in assay [2] it was -2.19% (inactive). Besides, in assay [3], the viability increase was -4.1% (inactive). The figures for the viability in assay [4] and in assay [5] were 96.8% (inactive) and 78.9% (inactive), respectively. Further, the RAM network inhibition in [6] is 9.74% (inactive).
In the case of `O=C(Nc1nc(-c2nc3ccccc3s2)cs1)C1COc2ccccc2O1` (centres undefined), the growth inhibition in [1] is 2.93% (inactive); in [2] it was -0.5% (inactive). For the same molecule, the viability increase in assay [3] was -2.5% (inactive). For the same molecule, the viability in assay [4] was 96.8% (inactive); in assay [5], 91.3% (inactive). The RAM network inhibition in assay [6] was 2.13% (inactive).
On to `Cc1cc(NC(=O)CSc2cn(CCNC(=O)c3ccc(Cl)cc3)c3ccccc23)no1`, for which the growth inhibition in [1] was -4.83% (inactive); in assay [2] it was -1.28% (inactive). The viability increase in assay [3] is -0.7% (inactive). In addition, the figures for the viability in assay [4] and in [5] were 61.5% (inactive) and 57.3% (inactive), respectively. The RAM network inhibition in assay [6] was 3.24% (inactive).
Consider `O=C(CSc1nc2c([nH]c3ccccc32)c(=O)n1-c1ccccc1)N1CCOCC1`, for which the figures for the growth inhibition in [1] and in [2] were -7.05% (inactive) and -18.6% (inactive), respectively. Besides, in [3], the viability increase is -6.19% (inactive). For the same molecule, the viability in assay [4] was 93.6% (inactive); in [5], 87% (inactive). For the same molecule, in [6], the RAM network inhibition was 5.28% (inactive).
Regarding `Cc1ccc2oc(-c3ccc(NC(=O)CC(C)C)cc3)nc2c1`, the growth inhibition in [1] was -9.28% (inactive); in assay [2], -6.46% (inactive). In addition, the viability increase in assay [3] is -0.39% (inactive). In addition, the viability is 102% (inactive) in assay [4] and 92.6% (inactive) in assay [5]. The RAM network inhibition in [6] was 7.81% (inactive).
Take `CC1(C)Cc2c(c(=S)nc(-c3ccccc3)n2CCCN2CCOCC2)CO1`: the growth inhibition was -12.8% (inactive) in [1] and 6.05% (inactive) in assay [2]. Besides, in [3], the viability increase was -3.1% (inactive). In addition, in assay [4], the viability was 97.2% (inactive). Besides, in assay [6], the RAM network inhibition is 2.19% (inactive).
For `CC(c1ccco1)N(C(=O)COc1ccc(Cl)cc1Cl)c1ccccn1` (centres undefined), the viability is 71.6% (inactive) in assay [7]; 76.4% (inactive) in assay [8]; 73.3% in assay [9] (setting [13]); 76.4% in assay [9] (setting [14]); 65.6% (inactive) in assay [5]. For the same molecule, in assay [9] (H69AR cells + 2 uM doxorubicin), the differential viability (reversal) is 3.06% (inactive). Moreover, the figures for the inhibition in assay [10], in assay [11] and in assay [12] were -6.71% (inactive), -10.3% (inactive) and 2.06% (inactive), respectively. The growth inhibition in assay [1] is -10.9% (inactive); in [2], -10.3% (inactive). Also, in [3], the viability increase is -4.89% (inactive). Further, the RAM network inhibition in [6] was 7.28% (inactive).
For the molecule `CCC(C(=O)N1CCN(c2cccc(Cl)c2)CC1)c1ccccc1` (centres undefined), the growth inhibition was 1.93% (inactive) in [1] and -5.71% (inactive) in assay [2]. Moreover, in [3], the viability increase was -4.98% (inactive). For the same molecule, the viability in [4] was 57.7% (inactive); in assay [5] it was 63% (inactive). For the same molecule, the RAM network inhibition in assay [6] is 8.74% (inactive).
Take `C#CCSc1nnc(-c2c[nH]c3ccccc23)n1C`: the figures for the growth inhibition in assay [1] and in assay [2] were 0.22% (inactive) and 8.42% (inactive), respectively. Besides, the viability increase in assay [3] was -2.77% (inactive). Also, the viability in assay [4] was 98.3% (inactive); in assay [5], 93.5% (inactive). In [6], the RAM network inhibition is -0.92% (inactive).
As to `Cc1ccc(-c2cc(C(F)F)nc(NCc3cccnc3)n2)cc1`, the viability in assay [7] is 63.9% (inactive); in [8], 80.3% (inactive); in [9] (setting [13]), 82.8%; in [9] (setting [14]), 80.3%; in assay [4], 51% (inactive); in assay [5] it was 64.2% (inactive). For the same molecule, the differential viability (reversal) in [9] (H69AR cells + 2 uM doxorubicin) is -2.5% (inactive). The figures for the inhibition in assay [10], in assay [11] and in assay [12] were -2.63% (inactive), 0.48% (inactive) and 1.65% (inactive), respectively. Besides, the growth inhibition was 4.57% (inactive) in assay [1] and -8.25% (inactive) in assay [2]. The RAM network inhibition in [6] is 0.76% (inactive).
As for `COCCCNc1nc2c(c(=O)[nH]c(=O)n2C)n1CC(O)COc1ccccc1C` (centres undefined), the growth inhibition in assay [1] was -1.92% (inactive); in assay [2], -7.5% (inactive). Moreover, the viability increase in assay [3] is -2.64% (inactive). Besides, the viability in assay [4] was 98.9% (inactive); in assay [5], 101% (inactive). Besides, in assay [6], the RAM network inhibition is 3.44% (inactive).
Take `Cn1c(=O)c2nnn(/N=C(\c3ccccc3)C3CC3)c2n(C)c1=O`: the growth inhibition was -11.4% (inactive) in [1] and -15% (inactive) in [2]. The viability increase in assay [3] was -1.2% (inactive). In addition, the figures for the viability in assay [4] and in assay [5] were 103% (inactive) and 98.7% (inactive), respectively. For the same molecule, the RAM network inhibition in assay [6] was 2.84% (inactive).
For the molecule `CCOc1ccc(-n2nnc3c(=O)n(CC(=O)c4ccccc4)cnc32)cc1`, the values for the growth inhibition in [1] and in [2] were -2.31% (inactive) and 1.56% (inactive), respectively. In addition, the viability increase in assay [3] was 0.38% (inactive). In addition, the results for the viability in assay [4] and in assay [5] were 101% (inactive) and 97% (inactive), respectively. Further, the RAM network inhibition in assay [6] was 3.09% (inactive).
